Measurements taken from the supplement of paper PMC6555819.

Key:
Experiment in all cases: PBM binding z-score (relative to random genomic background probes); higher = stronger binding; sequences stand for … in GC…GCGATTGACAGCGTAGAATGAAGG
[1] = system: RARb homodimer (NR concentration 270 nM)
Outline: (§1)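 Binding z-scores were set against random background probes. The data came from custom Agilent 4×180K protein-binding microarrays carrying double-stranded probes with 34-nt variable regions, incubated 1 h with ligand-free nuclear receptor dimers. Partner-specific antibodies detected binding, and scanned fluorescence was regression-normalized.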

[2] = system: RARg:RXRa (NR concentration 270 nM, RXRa partner concentration 90 nM)
Outline: as §1

[3] = system: RARg homodimer (NR concentration 270 nM)
Outline: as §1

[4] = system: RXRa DBDmut IVT, anti-RXR (DBD mutation: RXRa K156A/R161A, NR concentration 90 nM)
Outline: as §1

[5] = system: RXRa homodimer (NR concentration 180 nM)
Outline: as §1

[6] = system: THRa:RXRa (NR concentration 90 nM, RXRa partner concentration 90 nM)
Outline: as §1

[7] = system: THRa homodimer (NR concentration 90 nM)
Outline: as §1

[8] = system: VDR homodimer (NR concentration 270 nM)
Outline: as §1

Sequence | PBM binding z-score [1] | PBM binding z-score [2] | PBM binding z-score [3] | PBM binding z-score [4] | PBM binding z-score [5] | PBM binding z-score [6] | PBM binding z-score [7] | PBM binding z-score [8]
ACGGACAGGTGATGAAGGTAACTCAGGCTATCAT | 0.711 | 0.496 | 0.813 | 0.19 | 0.31 | 1.02 | 0.438 | 0.327
AAAGACAGGTGAGTGAAGGTAACTCAGCTGGACG | 0.159 | 0.293 | 0.488 | -0.545 | 0.374 | 1.86 | -0.204 | -0.128
CCAAGTAGGTTATGGGGCATTCAGGCAACGGTGA | 0.93 | 0.634 | 0.608 | 0.0857 | 0.733 | 0.508 | -0.0137 | 0.318
TCATATAGGTAAAAGGTGAAGGTCGGTGTGGTAA | 2.64 | 2.21 | 1.23 | 1.73 | 3.05 | 1.94 | 1.05 | 0.941
CCTTACGGGTGAAGGTTATAGCACGGGTGGTACG | 0.868 | 0.873 | 0.868 | -1.61 | 1.23 | 0.509 | 0.0246 | -0.283
TCATATAGGTAAAAGGTGAAAGACGGTGTGGTAA | 1.74 | 2.01 | 0.857 | 1.7 | 3.05 | 1.55 | 0.208 | 0.152
TAGCCTAGGTCATTCAGGGCCCAGTATAGAAAGC | 2.54 | 3.96 | 4.34 | 1.96 | 3.13 | 3.47 | 0.59 | 1.54
CCAGACAGGTGAGAAAGTAACTCAGCCTCGATTA | 0.0469 | 0.0483 | 0.249 | 0.169 | 0.0557 | -0.0555 | -0.123 | -0.255
GCTAGCAGGCCATTTGGGTCACTCTATGACGGGC | 1.56 | 0.776 | 0.994 | -0.157 | 0.463 | 1.4 | 0.526 | 0.578
AGTCAAAGTTCAGGACGAGGTGACGTAAAGCACG | 3.64 | 5.69 | 5.15 | 3.18 | 3.53 | 3.93 | 1.83 | 2.66
TCGCCTAGGTCAGATCGGGCCAGTATACGCTATA | 2.21 | 2.39 | 3.24 | 0.643 | 1.38 | 3.98 | 0.0988 | -0.139
AATACAGGGTCATCGTAGGCCAGAGCACGCACAG | 3.55 | 5.92 | 5.24 | 3.61 | 6.36 | 4.52 | 1.4 | 3.18
CCTACCGGGCCAAAAAGGTCATTGATGCCGATAA | 4.59 | 4.5 | 3.96 | 0.185 | 4.6 | 3.29 | 1.04 | 3.13
CCGAGCAGGCCAGGGTCACTCAAGCATTTCGCTT | 2.91 | 3.13 | 2.66 | 0.694 | 3.6 | 2.91 | 1.02 | 1.31
CGTCCAAGGTCAGCAGGTCAATGAAAGCGACGTG | 5.24 | 6.59 | 6.73 | 2.62 | 5.64 | 4.03 | 2.46 | 2.23
AGTCAAACTTCACTAGGTAACGTAAGATTCAGCT | -0.374 | 0.121 | 0.346 | 0.238 | -0.0168 | 0.342 | 0.203 | -0.395
ATCTCTAGGTAAACGTTCAGTGAATCCCGAGGAT | -0.498 | 0.172 | 0.369 | -0.148 | 0.0015 | 0.136 | 0.162 | -0.489
TCAGACAGGTGAAGGTTACTCAGGTACGCAGTCG | 1.84 | 1.16 | 1.17 | 1.54 | 1.72 | 2.58 | 0.799 | 0.58
TCATACAGGTAAACAGGTGAAAGTCCGTAAGTTA | 1.16 | 0.793 | 0.447 | 1.62 | 1.12 | 1.05 | 0.697 | 0.33

Sequence | PBM binding z-score [1] | PBM binding z-score [2] | PBM binding z-score [3] | PBM binding z-score [4] | PBM binding z-score [5] | PBM binding z-score [6] | PBM binding z-score [7] | PBM binding z-score [8]
CCTAGCAGGCCAATCCGGGTCACTCAAGGCTTGA | 2.35 | 1.67 | 1.42 | 0.0497 | 1.65 | 4.38 | 1.72 | 0.638
CAAACTAGGTCAAGGTCAACGTCGGTTTGTGCCA | 5.65 | 6.16 | 6.86 | 2.58 | 5.91 | 4.62 | 4.3 | 3.89
CCGACTGGGGCAGAAAGGTTCCCATACCATCCGG | 0.053 | -0.0575 | 0.0675 | -1.16 | -0.265 | -0.504 | -0.737 | -0.826
TCAGAGAGGTGAAGGTAACTCAGGTACGCAGTCG | 1.34 | 1.54 | 1.36 | 1.31 | 1.85 | 2.04 | 0.401 | 0.316
ATGGAAAGGTCGAAGGTGAGTATACCCACCCGAA | 2.68 | 4.21 | 3.87 | 0.318 | 4.97 | 2.3 | 0.00488 | 0.714
GCATATAGGTAATACAAGGTGAAAGCCCGATTGT | 0.51 | 0.492 | 0.56 | 0.379 | 0.681 | 4.09 | 0.763 | -0.285
TGAATGAGGTTAAAGATCATGGAACGTGGCGTCG | 0.734 | 2.46 | 1.32 | 0.839 | 4.34 | 2.79 | 0.35 | 0.314
CCGCGTAGGTTATGGGGCATTCAGGCAACGGTGA | 1.05 | 0.489 | 0.397 | -0.64 | 0.576 | 0.529 | 0.176 | -0.154
GCTATTAGTTGAAAGGGCAACAGAATGATTCTCG | 1.87 | 1.36 | 1.47 | 0.874 | 1.24 | 0.672 | -0.526 | 0.397
GCTGCTAGGTCGGGTTGGTCAGCTAACGGGTACG | 0.957 | 0.215 | 0.167 | -0.0966 | 0.0101 | 0.409 | 0.283 | 0.431
TCATATAGGTAAACAGGTGAAAGTACGTAAGTTA | 0.897 | 0.775 | 0.637 | 1.58 | 1.31 | 0.952 | 0.331 | 0.523
TCATATAGGTAAAAGTGAAAGTCGAACGATATGA | -0.485 | 0.288 | 0.384 | 0.791 | 0.523 | -0.171 | -0.456 | -0.103
CGTAGCAGGCCAGGGTCACTCAAGCATTTCGCTT | 2.51 | 3.02 | 2.53 | 0.749 | 3.36 | 2.84 | 1.33 | 1.18
ATCTCAAGGTAAAGATAGTTCAGTGAATGCAAAT | 0.976 | 1.03 | 1.11 | 0.292 | 0.564 | 1.53 | 0.311 | 0.351
CGTCCATGGTCAGAGAGGTCAGTGAATGCCGAGT | 4.09 | 3.16 | 4 | 0.839 | 2.97 | 2.58 | 0.835 | 2.63
GATACAGGGTCAGCTAGAGGCCAGAGTATGGAAA | 3.39 | 6.67 | 4.67 | 1.4 | 4.36 | 3.08 | 0.503 | 0.622
TGGCAAAGTTCAAAGGTAACGTAAGTATCCACAC | 4.03 | 6.21 | 5.81 | 4.22 | 7.78 | 3.41 | -0.0262 | 4.04
TCTCGTTGGTCACGGAGGTCACACACGACGGGTA | 4.68 | 4.95 | 4.91 | 0.929 | 4.39 | 3.73 | 2.29 | 2.98
ACTATTAGTTGAGACGAGAGCAACCGATAGGTTG | -0.441 | 0.044 | 0.359 | -0.00279 | 0.11 | -0.0893 | -0.555 | -0.215

Sequence | PBM binding z-score [1] | PBM binding z-score [2] | PBM binding z-score [3] | PBM binding z-score [4] | PBM binding z-score [5] | PBM binding z-score [6] | PBM binding z-score [7] | PBM binding z-score [8]
CCTATTAGTTGACCAAAAGGGCAACCGAAGCTCG | 3.11 | 2.31 | 1.84 | 0.787 | 1.09 | 0.99 | 0.0968 | 0.7
AATATAGGGTCACTAGGCCAGAGTAGGTACGAAT | 3.3 | 5.24 | 4.94 | 2.94 | 5.71 | 3.61 | 1.67 | 2.21
GGAACGAGGGCAAAGTTGATTGCATCTGTCGACG | 1.13 | 1.89 | 1.34 | 2.7 | 1.76 | 1.36 | -0.0538 | 1.55
CCGACAGGGGCAGAAAGGTTACCATACCATCCGG | 2.48 | 1.84 | 1.71 | -0.361 | 1.99 | 1.14 | -0.126 | 0.344
ATATGTAGGTAAAGGGTCATTCAGGTTGGTTCGC | 4.14 | 4.11 | 3.22 | 2.01 | 4.98 | 3.26 | 1.71 | 4.15
TCTGCTAGCTCAACGATGGTCAGCTAATCTGCTA | -0.694 | -0.391 | -0.546 | 0.109 | -0.436 | -0.558 | -1.1 | -0.902
TGATATAGGTAAATGCTAGGTGAAAGTCCGATCT | 0.551 | 0.276 | 0.33 | -0.331 | 0.453 | 1.18 | 0.59 | -0.0449
AGAATGAGGTTATACGTAGATCAAGGAAGAAAGT | 0.606 | 1.96 | 1.11 | 1.82 | 2.3 | 2.04 | 0.406 | 0.854
CGAACTAGGTCAGAACAGGACAGCGAAGGATGAT | 2.08 | 2.39 | 3.18 | 0.432 | 1.39 | 3.82 | 0.236 | -0.0467
TCTACCAGGCCAGAGGGTCACTCAAGAGGTACGG | 3 | 3.03 | 2.46 | 0.518 | 2.92 | 1.93 | 0.581 | 0.936
TCGAGTAGGCTACCAATGGGGCATTCAGCTTTCT | -0.245 | -0.505 | -0.706 | -0.0858 | -0.356 | -0.828 | -0.931 | -0.898
ATTATTAGTTGAGACGAGGGCAACCGATAGGTTG | 1.64 | 1.02 | 1.18 | 0.511 | 0.708 | 2.79 | 0.878 | 1.63
GCTTACGGGACAAAGGTTATAGCATGAATAGAAT | 1.47 | 2.52 | 1.27 | 0.777 | 2.36 | 1.55 | -0.159 | 0.681
TCATATAGGTAAATGCTCGGTGAAAGTCCGATCT | 0.197 | 0.387 | 0.081 | 1.45 | 0.76 | 0.193 | 0.208 | 0.375
AGAGACAGGTGATGAAGGTAACTCAGGCTATCAT | 0.746 | 0.284 | 0.541 | -0.709 | 0.56 | 1.25 | 0.485 | 0.0584
TTACCAAGGTAAGCTGAGGTCGTTGATCCAACTC | 0.571 | 0.164 | -0.00347 | 0.278 | 0.962 | 4.33 | 1.61 | 1.65
ATCTCTAGGTAAAGTGCAGTGAAAGATCGATAGA | 0.108 | 0.474 | 0.497 | 0.0332 | 0.222 | 0.316 | -0.174 | -0.0309
CATACAGGTTCAGCTAGGCCAGAGTAGGGACGGC | 0.871 | 1.01 | 1.03 | 2.89 | 1.41 | 1.05 | 0.0311 | 2.65
TCTGCTAGGCCAGTTGGTCAGCTAACGAGCTGCC | -0.0493 | -0.411 | -0.212 | -0.198 | -0.79 | -0.845 | -1.4 | -1.5
